Inconclusive results are not listed. Unmarked numbers belong to inactive results. The call rests on the fitted dose curve; in most records, active means well fitted inhibition curve with a large enough effect; inconclusive means small, poorly fitted or top-dose-only effect; inactive means flat fitted curve, though single readings scatter.
Target: Aldehyde dehydrogenase, mitochondrial (Homo sapiens) (UniProt P05091)
Test: qHTS for Inhibitors of the Aldehyde Dehydrogenase Family (ALDH2) Primary screen (AID 2061308);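 further: plate controls were vehicle for no effect and reference inhibitor for full effect; nearly all actives have a fitted effect of over 55% in size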
Conditions: ALDH2 enzyme inhibition qHTS, 1536-well; series mostly up to 56 µM; activity change, negative = inhibition: at the top concentration

In order of rising “activity change, negative = inhibition” value:
1. FC(F)(F)c1ccccc1-c1nc(NCc2ccc(-c3cccc(Cl)c3)cc2)c2ccccc2n1  -25.5%
2. N#Cc1nc(Nc2ccc(C(F)(F)F)cc2)nc(NC2CCCC2)n1  -11.4%
3. O=P(c1ccccc1)(c1ccccc1)c1cnc2ccccn12  -8.69%
4. O=S1(=O)N=C(Oc2cccc(Br)c2)c2ccccc21  -8.49%
5. C=CCNc1oc(-c2cccc(F)c2)nc1C#N  -7.55%
6. C/C1=C\CCC2=CC(OC2=O)C(C)(C)/C=C/C1=O (stereo not given)  -6.7%
7. Cn1cncc1CNc1ncnc2ccc(-c3ccc4c(c3)OCO4)cc12  -3.88%
8. O=C1CCCC2=C1C(c1cccc(Cl)c1)N=C(Nc1nc3ccccc3o1)N2 (stereo not given)  -3.33%
9. O=C(Nc1ccc(-n2cncn2)c(C(F)(F)F)c1)Nc1nnc(-c2ccncc2)s1  -2.07%
10. COc1cccc(NC(=O)c2cc(-c3ccc(C)c(C)c3)nc3ccccc23)c1  1.45%
11. O=C1CCCC2=C1C(c1[nH]ncc1Cl)NC(=NCc1ccncc1)N2 (stereo not given)  1.46%
12. CCNC(=O)c1ccc(-c2ccc3ncnc(NCCc4cnc[nH]4)c3c2)o1  2.73%
13. CCc1ccccc1C(=O)N1CCc2cc(-c3nc(NC(=O)Cc4ccc5c(c4)OCO5)sc3C)ccc21  3.14%
14. CCCCNc1nc(C)nc2c1nc(-c1ccccc1)n2CCCCN(CC)CC  3.55%
15. COc1c2cc(c(O)c1OC)CCCCC(O)CCc1ccc(O)c-2c1 (stereo not given)  3.92%
16. C=C[C@H]1CN2CC[C@H]1C[C@@H]2C(O)c1ccnc2ccc(OC)cc12 (stereo not given in full)  4.04%
17. COc1cc(OC)cc(C2=Nn3c(nnc3-c3ccccc3O)SC2)c1  4.09%
18. CN(C)C(=O)C1CCN(c2nc(-c3ccc(Br)cc3)cs2)CC1  4.92%
19. Clc1ccc(-c2nc3ccccc3s2)cc1  5.11%
20. COc1cccc(NC(=S)N2CCN(c3cccc(Cl)c3Cl)CC2)n1  5.55%
21. O=C(Nc1ccc2sccc2c1)Nc1nnc(-c2cccnc2)s1  5.56%
22. N#Cc1nc(-c2cccc3ccccc23)oc1NC1COC1  5.61%
23. CCCn1c(-c2ccc(F)cc2)nc2c(NC(C)CCCN(CC)CC)nc(C)nc21 (stereo not given)  7.14%
24. Cc1ccc([S+](=O)([O-])n2cc(Cc3ccc(-c4ccccc4)cc3)c3ccccc32)cc1  7.14%
25. O=C(Nc1cccc(C(F)(F)F)c1)c1cccs1  7.65%
26. CCCCNc1nc(C)nc2c1nc(-c1ccccc1)n2C(C)CCCN(CC)CC (stereo not given)  8.45%
27. O=C(Nc1ccc(F)nc1)Nc1nnc(-c2ccncc2)s1  8.52%
28. Cc1cc2c(s1)c1cnn(Cc3cccc(C(F)(F)F)c3)c(=O)c1n2C  8.53%
29. NCCC(=O)Nc1cccc(-c2nn3c(=O)cc(N4CCNCC4)nc3s2)c1  11.3%
30. O=C(c1ccc2c(c1)ncn2-c1cccc(C(F)(F)F)c1)N1CCCCC1  11.7%
31. Cc1ccc(C(=O)Nc2ccccc2C(=O)Nc2nc(-c3ccccc3)cs2)cc1  11.7%
32. O=C1CCc2cc(S(=O)(=O)Nc3ccc4c(c3)CCC4)ccc2N1  13.8%
33. O=C1CCc2cc(S(=O)(=O)Nc3cccc(B(O)O)c3)ccc2N1  14%
34. CCCn1c(C)nc2c(N(CCN(CC)CC)CCN(CC)CC)nc(C)nc21  14.2%
35. COC(=O)c1ccccc1NC(=O)c1ccc(C#N)cc1  14.2%
36. COc1ccc2nc(-c3ccc(OC)c(OC)c3)sc2c1  14.8%
37. Cn1nnnc1Sc1ncnc2scc(-c3ccc(C#N)cc3)c12  17%

`COc1cc(OC)c(C(CC(=O)N2CC(C)CC(C)C2)c2ccc3c(c2)OCO3)c(OCC(N)=O)c1` (stereo not given) was tested, and the “activity change, negative = inhibition” value was -4.12% [at 114 µM].

`CC(C)(O)/C=C/C(=O)[C@](C)(O)[C@H]1[C@H](O)C[C@@]2(C)[C@@H]3CC=C4[C@@H](C[C@H](O[C@@H]5O[C@H](CO)[C@@H](O)[C@H](O)[C@H]5O)C(=O)C4(C)C)[C@]3(C)C(=O)C[C@]12C` was tested, and the “activity change, negative = inhibition” value was 5.13% [at 16.9 µM].

`COC1CC(O[C@H]2CC[C@@]3(C)C(=CC[C@]4(O)C3[C@H](OC(C)=O)[C@@H](OC(=O)c3ccccc3)[C@]3(C)[C@@H](C(C)=O)CC[C@@]34O)C2)OC(C)C1OC1CC(OC)C(OC2CC(OC)C(OC3OC(C)C(OC4OC(CO)C(O)C(O)C4O)C(OC)C3O)C(C)O2)C(C)O1` (stereo not given in full) showed an activity change, negative = inhibition of 8.46% [at 11.2 µM].
